The test in a line: JC-1 mitochondrial potential readout, lung cancer cells – cell-based, A549, JC-1 fluorescence, basal, 24 h, 100 nL, profiling panel (AID 1138).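 Also: A549 lung adenocarcinoma cells under basal conditions with no added stimulus; test concentration not given here.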 To be noted: higher = more signal.
In the case of `CSCC[C@@H]1NC(=O)CC=C[C@@H](C)COC(=O)[C@H](C)COC1=O`, the z-score came to 1.64.
As for `CC1(C)O[C@H]2O[C@H]([C@H](O)CON=C3[C@H]4CCn5c(=O)n(-c6ccccc6)c(=O)n5[C@H]4[C@H](O)[C@@H]4O[C@H]34)[C@H](O)[C@H]2O1`, the figure is -0.994; as for `COc1cccc([C@H]2Oc3ccc(OC)cc3C(=NO[C@@H](C)c3cc(-c4c(C)cc(C)cc4C)no3)[C@@H]2O)c1`, 0.611.
For the molecule `CC(=O)OC[C@H]1O[C@H](C#CCCc2ccccc2)C=C[C@@H]1OC(C)=O`, the z-score stood at 0.0303.
As for `CC(C)=CCCC(C)=CCON=C1C[C@@H](O)[C@@H](O)[C@@H]2[C@@H]3C(=O)N(C4CCCCC4)C(=O)[C@@H]3CC[C@H]12`, the figure is 0.292.
For the molecule `COC(=O)[C@H](C)NC(=O)CCC1CC(OC(=O)NCc2ccc3c(c2)OCO3)CC2(CCCC(COC(=O)NCCc3ccc(Cl)cc3)O2)O1` (stereo partly specified), the z-score was -0.928.
As for `COC(=O)[C@H](C)NC(=O)CCC1CC(OC(=O)NCCc2ccc(F)cc2)CC2(CCCC(COC(=O)NCC3CCCCC3)O2)O1` (stereo partly specified), the figure is -1.03; as for `CCN1C(=O)[C@H]2[C@H]3[C@H](O)[C@H](O)CC(=NO[C@H](C)c4cn([C@H](CO)Cc5ccccc5)nn4)[C@@H]3CC[C@H]2C1=O`, -0.00321; as for `CCN1C(C)=C(C(=O)OC)[C@@H](c2ccccc2)N2C(=O)[C@](O)(C(=O)OC)CC(C(C)=O)=C12`, 1.07.
The molecule `C=CC[C@@H]1C=C[C@H](ON=C(C)CCN2CCCCc3nc(C)c(C)cc32)[C@@H](CO)O1` returned a z-score of 0.143.
As to `CC(C)=NOC(C)CN1CCCCc2nc(C)c(C)cc21` (stereo unspecified), the z-score stood at 0.23.
Then `CCOC(=O)[C@H](Cc1ccccc1)NC(=O)CCC1CC(OC(=O)NCCc2ccc(F)cc2)CC2(CCCC(COC(=O)NCCOc3ccccc3)O2)O1` (stereo partly specified), with 0.678; and `Cc1ccc(S(=O)(=O)N[C@@H]2COC(=O)CC=C[C@@H](C)[C@H](NS(=O)(=O)c3ccc(C)cc3)COC(=O)[C@H](C)NC(=O)CC=C[C@H]2C)cc1`, with 0.73.
As for `CCOC(=O)CCN1C(=O)[C@H]2[C@H]3[C@H](O)[C@H](O)CC(=NOCC(C)C)[C@@H]3CC[C@H]2C1=O`, the figure is -0.478.
As for `CC(=O)OC[C@H]1O[C@H](CCON=C(C)CCN2CCCc3nc(C)c(C)cc32)C=C[C@@H]1OC(C)=O`, the figure is -0.349; as for `Cc1cc2c(nc1C)CCCCN2CC(O)CN1CCCc2nc(-c3ccc(Br)cc3)ccc21` (stereo unspecified), 1.59.
`CC(C)(C)N1C(=O)[C@H]2[C@@H]3C(=CC[C@H]2C1=O)C(=O)[C@H]1O[C@H]1[C@H]3O` returned a z-score of -0.732.
Take `CC(CCN1CCCc2nc(C)c(C)cc21)=NOC[C@@H](C)[C@H](OCc1ccccc1)C(C)C`: the z-score was determined as 1.37.
Then `CON=C(C)CCC(=O)OC[C@H]1O[C@H](C#Cc2ccccc2)C=C[C@@H]1Oc1ccc(C)cc1`, with -0.656.
As for `C[C@@H]1CC[C@@H](C(=O)O)N[C@H]1c1cccc(N2CCOCC2)c1`, the figure is 2.11; as for `O=C1C2=CC[C@H]3C(=O)N(C4CCCCC4)C(=O)[C@H]3[C@H]2[C@H](O)[C@@H]2O[C@H]12`, -1.65; as for `CCOC(=O)[C@H](Cc1ccccc1)NC(=O)CCC1CC(OC(=O)NCCc2ccc(F)cc2)CC2(CCCC(COC(=O)NCc3cccc(C(F)(F)F)c3)O2)O1` (stereo partly specified), 0.578.
Then `O=C1[C@H]2[C@H]3[C@H](O)[C@H](O)CC(=NO[C@@H]4O[C@H](CO)[C@@H](O)[C@H](O)[C@H]4O)[C@H]3CC[C@H]2C(=O)N1C[C@@H]1CCCO1`, with -0.222; and `CC(CCC(=O)OC[C@H]1O[C@H](C#Cc2ccccc2)C=C[C@@H]1Oc1ccc(C)cc1)=NOC[C@@H](C)[C@H](OCc1ccccc1)C(C)C`, with -0.197; and `C[C@@H]1CC[C@H]2C(=O)OC(Cc3ccccc3)CN2[C@H]1c1ccc(Br)cc1` (stereo partly specified), with 1.57.
With `COC(=O)CC=C[C@@H](C)[C@@H](C=NOC[C@@H](O)COCc1ccco1)OC`, the z-score was 0.662.
In turn, `CCc1cc2c(nc1CC)CCN(CCC(C)=NOC[C@@H](C)[C@H](OCc1ccccc1)C(C)C)C2` had a z-score of 0.874.
Then `O=C1C2=CC[C@H]3C(=O)N(C[C@@H]4CCCO4)C(=O)[C@H]3[C@H]2[C@H](O)[C@@H]2O[C@H]12`, with 0.982.
For `CCOC(=O)CCN1C(=O)[C@H]2[C@H]3[C@H](O)[C@H](O)CC(=NNC(=O)OCC)[C@H]3CC[C@H]2C1=O`, the z-score is -0.918.
Then `COc1ccc2c(c1)O[C@@H](c1cccc(C(F)(F)F)c1)[C@H](O)C2=O`, with 0.903; and `COC(=O)CC=C[C@@H](C)[C@@H](C=NOC(C)CN1CCCCc2nc(C)c(C)cc21)NS(=O)(=O)c1ccc(C)cc1` (stereo partly specified), with -0.297.

(Values after PubChem BioAssay.)
